Test results from PubChem BioAssay (NCI).
About 79,000 compounds went through this panel and 15% of them were active in at least one assay; those are over-represented in the sample as a whole. The source made the active and inactive calls. Rule as the data show it: active = growth inhibition above about 70%; inactive = the rest.

Key:
[1] = NCI Yeast Anticancer Drug Screen. Data for the rad52 strain (AID 147);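 also: 0% = growth of vehicle-treated control cultures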; settings: S. cerevisiae rad52 mutant growth inhibition, active compounds read high
Outline: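 Compounds are applied to a genetically defined yeast strain lacking normal DNA damage repair, and inhibition of growth is expressed relative to cultures given vehicle only.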

[2] = NCI Yeast Anticancer Drug Screen. Data for the wt1 strain (AID 149);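 also: 0% = growth of vehicle-treated wt1 cultures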; settings: S. cerevisiae wt1 strain (SPY 50644) growth inhibition, active compounds read high
Outline: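 Each compound is tested on wt1 yeast and the loss of growth versus vehicle gives the inhibition value.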

[3] = NCI Yeast Anticancer Drug Screen. Data for the rad50EPP+ strain (AID 151);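 also: 0% = growth of vehicle-treated control cultures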; settings: S. cerevisiae rad50 mutant strain, active compounds read high
Outline: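 Compounds were applied to the rad50EPP+ yeast strain, which bears a defined DNA repair alteration, and growth inhibition was determined relative to vehicle-treated cultures.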

[4] = NCI Yeast Anticancer Drug Screen. Data for the mgt1 strain (AID 153); settings: S. cerevisiae mgt1 mutant growth inhibition, active compounds read high
Outline: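 Strain: mgt1 yeast, one of a set carrying defined DNA damage repair or cell cycle control alterations. Compound-treated growth compared with vehicle.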

[5] = NCI Yeast Anticancer Drug Screen. Data for the rad50 strain (AID 155);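 also: 0% = growth of vehicle-only cultures of the same strain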; settings: S. cerevisiae rad50 strain growth inhibition, active compounds read high
Outline: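 Vehicle-treated cultures provide the reference for the growth inhibition reported for compound-exposed, repair-deficient yeast.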

[6] = NCI Yeast Anticancer Drug Screen. Data for the mec2-1 strain (AID 157); settings: S. cerevisiae mec2-1 strain, active compounds read high
Outline: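 Strain: mec2-1 (DNA repair/cell cycle alteration). Compound exposure, then growth measured; inhibition expressed relative to vehicle.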

[7] = NCI Yeast Anticancer Drug Screen. Data for the rad14 strain (AID 159);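 also: 0% = growth of vehicle-treated control cultures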; settings: S. cerevisiae rad14 strain growth inhibition, active compounds read high
Outline: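 Inhibition of growth is reported for a repair-deficient yeast mutant following compound treatment, calculated relative to cultures that received vehicle.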

[8] = NCI Yeast Anticancer Drug Screen. Data for the sgs1 mgt1 strain (AID 161);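 also: 0% = growth of cultures given vehicle only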; settings: S. cerevisiae sgs1 mgt1 strain, active compounds read high
Outline: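 Mutant yeast exposed to compound; growth scored against vehicle-only wells.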

[9] = NCI Yeast Anticancer Drug Screen. Data for the CLN2oe strain (AID 163);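 also: 0% = growth of vehicle-only control cultures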; settings: S. cerevisiae CLN2oe strain, active compounds read high
Outline: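 Growth of a genetically modified yeast strain is measured after compound exposure and compared with cultures given vehicle alone.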

[10] = NCI Yeast Anticancer Drug Screen. Data for the cln2 rad14 strain (AID 165);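 also: 0% = growth equal to vehicle treated cultures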; settings: S. cerevisiae cln2 rad14 strain, active compounds read high
Outline: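 Compounds are applied to the cln2 rad14 yeast strain, and growth is then compared with that of vehicle-treated cultures to give inhibition.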

[11] = NCI Yeast Anticancer Drug Screen. Data for the bub3 strain (AID 167); settings: S. cerevisiae bub3 mutant strain, active compounds read high
Outline: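 Mutant yeast screening strain plus compound; vehicle-treated cultures serve as the 0% inhibition reference.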

[12] = NCI Yeast Anticancer Drug Screen. Data for the wt2 strain (AID 169); settings: S. cerevisiae wt2 strain growth inhibition, active compounds read high
Outline: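 This strain belongs to a panel of yeast strains with defined genetic alterations in DNA damage repair or cell cycle control. Compounds are applied, and growth inhibition is measured against vehicle-treated cultures.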

[13] = NCI Yeast Anticancer Drug Screen. Data for the mlh1 strain (AID 171);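 also: 0% = growth of vehicle-treated control cultures of the same strain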; settings: S. cerevisiae mlh1 strain growth inhibition, active compounds read high
Outline: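 Growth of the mutant yeast strain after compound exposure, expressed as inhibition relative to vehicle-only controls.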

[14] = NCI Yeast Anticancer Drug Screen. Data for the sgs1 strain (AID 173);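 also: 0% = growth of vehicle-only control cultures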; settings: S. cerevisiae sgs1 mutant, active compounds read high
Outline: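 Growth of a yeast strain bearing a defined genetic alteration is measured after compound treatment. Inhibition is expressed relative to vehicle-only controls.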

[15] = NCI Yeast Anticancer Drug Screen. Data for the mlh1 rad18 strain (AID 175); settings: S. cerevisiae mlh1 rad18 strain growth inhibition, active compounds read high
Outline: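 Read-out is yeast growth inhibition, calculated against vehicle-only controls. The compound was applied to a strain engineered with DNA damage repair alterations.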

[16] = NCI Yeast Anticancer Drug Screen. Data for the rad18 strain (AID 177); settings: S. cerevisiae rad18 mutant growth inhibition, active compounds read high
Outline: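 Growth of the mutant yeast strain after compound exposure, normalised to vehicle-only cultures.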

[17] = at 5.0 µM (retest, dose inferred, filed as 0.5)
[18] = at 50.0 µM (retest, dose inferred, filed as 5.0)

Measured: growth inhibition

COC(=O)C1CCCCC1C(=O)Nc1ccccc1 (stereo not drawn)
active: [11]; at 50.0 µM 74.2%
inactive: [1]; at 1.2 µM 0% | [1]; at 3.7 µM 1% | [1]; at 11.0 µM 1% | [1]; at 33.0 µM 1% | [1]; at 100.0 µM -2% | [2]; at 1.2 µM -2% | [2]; at 3.7 µM -2% | [2]; at 11.0 µM 0% | [2]; at 33.0 µM -1% | [2]; at 100.0 µM 0% | [3]; at 1.2 µM -3% | [3]; at 3.7 µM -1% | [3]; at 11.0 µM -1% | [3]; at 33.0 µM -6% | [3]; at 100.0 µM 0% | [4]; at 1.2 µM 0% | [4]; at 3.7 µM -1% | [4]; at 11.0 µM 1% | [4]; at 33.0 µM -1% | [4]; at 100.0 µM -32% | [5]; at 1.2 µM -3% | [5]; at 3.7 µM -1% | [5]; [17] 10% | [5]; at 11.0 µM 0% | [5]; at 33.0 µM 0% | [5]; [18] 2% | [5]; at 50.0 µM 20.8% | [5]; at 100.0 µM -3% | [6]; at 1.2 µM -3% | [6]; at 3.7 µM -3% | [6]; [17] 0% | [6]; at 11.0 µM -2% | [6]; at 33.0 µM -4% | [6]; [18] -2% | [6]; at 50.0 µM 10.8% | [6]; at 100.0 µM -1% | [7]; at 1.2 µM -2% | [7]; at 3.7 µM -3% | [7]; at 11.0 µM -2% | [7]; at 33.0 µM -1% | [7]; at 100.0 µM -3% | [8]; [17] 0% | [8]; [18] -26% | [8]; at 50.0 µM 15.4% | [9]; at 1.2 µM -3% | [9]; at 3.7 µM -1% | [9]; at 11.0 µM -4% | [9]; at 33.0 µM -3% | [9]; at 100.0 µM -1% | [10]; [17] -2% | [10]; [18] 6% | [10]; at 50.0 µM 62.5% | [11]; at 1.2 µM -10% | [11]; at 3.7 µM -10% | [11]; [17] -7% | [11]; at 11.0 µM -12% | [11]; at 33.0 µM -12% | [11]; [18] -9% | [11]; at 100.0 µM -11% | [12]; at 1.2 µM -2% | [12]; at 3.7 µM -1% | [12]; at 11.0 µM -2% | [12]; at 33.0 µM -4% | [12]; at 100.0 µM -1% | [13]; at 1.2 µM 0% | [13]; at 3.7 µM 0% | [13]; at 11.0 µM 2% | [13]; at 33.0 µM 2% | [13]; at 100.0 µM 2% | [14]; at 1.2 µM -2% | [14]; at 3.7 µM -2% | [14]; at 11.0 µM 0% | [14]; at 33.0 µM 0% | [14]; at 100.0 µM 1% | [15]; [17] -3% | [15]; [18] -2% | [15]; at 50.0 µM 25.6% | [16]; at 1.2 µM -2% | [16]; at 3.7 µM -1% | [16]; at 11.0 µM -2% | [16]; at 33.0 µM -3% | [16]; at 100.0 µM -1%
